The panel holds about 83,000 compounds, 20% with a hit somewhere; the sample as a whole holds those more often.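 Interpretation: 100, growth as untreated; towards 0, rising growth inhibition; 0, no net growth; 0 to -100, cell death. Compounds scoring below 10 were considered active.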 A number with no mark means an inactive call. The source made the active and inactive calls.
What follows are compounds tested on CAKI-1 renal (assay: NCI-60 one-dose screen, 48 h (100 = growth as untreated, 0 = no growth, -100 = all killed)). Settings: 10 µM unless noted.
`O=C1Nc2ccccc2/C1=C\c1cccc(/C=C2/C(=O)Nc3ccccc32)n1` was tested, and the growth was -80.7% (active).
In the case of `COc1ccc(/C=N/NC(=O)c2cccc3cc[nH]c23)cc1O`, the growth is reported as 46.5%.
`CCN1C(=O)N(CC)C2C1NN=c1s/c(=C3\C(=O)Nc4ccccc43)c(=O)n12` (stereo unspecified) was tested, and the growth was 35.5%.
Compound `CC(C)(O)C1CCCN1C(=O)c1ccccc1I` (stereo unspecified) has a growth of 88.2%.
For `O=C1NC(=S)NC(=O)C1=Cc1cccc(C=C2C(=O)NC(=S)NC2=O)c1`, the growth was 93.9%.
With `Cn1c2c(Cl)c(Cl)ccc2c2cc(N)[nH]c(=O)c21` the growth was -23.4% (active).
In the case of `COc1ccc(-c2cnnc3c(-c4cccc(C(F)(F)F)c4)cnn23)cc1`, the growth is reported as -31.8% (active).
Compound `O=C1Nc2c(ccc(Cl)c2Cl)/C1=C/c1ccc([N+](=O)[O-])cc1` has a growth of 59.6%.
With `COc1ccc(-c2nc(SCC(C)C)nc(N/N=C(/C)c3ccc(OC)c(OC)c3)c2C#N)cc1` the growth was 86%.
With `NS(=O)(=O)c1cccc(NC(=O)C(=O)C2C(=O)Nc3ccccc32)c1` (stereo unspecified) the growth was -3.03% (active).
`O=S(=O)(c1cccc(NC2=Nc3cccc4cccc2c34)c1)N1CCCC1` gave a growth of 78%.
With `CCOC(=O)c1c(SC)nn(-c2cc(=O)[nH]c3ccc(Br)cc23)c1N` the growth was 87.2%.
With `CC(=O)c1c[nH]c2ccc(-c3ccnc(Nc4ccc(NC(=O)C5CCCC5)c(CN5CCOCC5)c4)n3)cc12` the growth was 0.231% (active).
With `COc1ccc(/C=C(/c2ccccc2)[N+](=O)[O-])cc1` the growth was -88.3% (active).
`O=C1Nc2c(ccc(Cl)c2Cl)/C1=C/c1ccccn1` was tested, and the growth was -1.32% (active).
`CCN(CCNc1cc(OC)cc2cccnc12)CCc1ccccc1` was tested, and the growth was 84.7%.
`COc1cc2nc(-c3ccc(C#N)cc3)[nH]c(=O)c2cc1OC` was tested, and the growth was 92%.
In the case of `CCCOc1nc(SCCC)nc2c1cnn2-c1ccccc1`, the growth is reported as 105%.
Compound `O=S(=O)(c1ccccc1)N1CCCc2ccccc21` has a growth of 101%.
With `O=C(Nc1ccc(Cl)cc1)Nc1ccc(Cl)c(Cl)c1` the growth was -1.31% (active).
Work on `COc1cc(NCC(O)CN(CC(C)C)C2CCCC2)c2ncccc2c1` (stereo unspecified) yielded a growth of 94.6%.
Compound `COc1ccc(Nn2c(SCC(=O)Nc3nc(-c4ccc(Cl)cc4)cs3)nc(C)c2C)cc1` has a growth of 34.4%.
For `COc1cccc2c1C(=O)c1c(O)c3c(c(O)c1C2=O)C[C@@](O)(C(=O)CO)C[C@@H]3O[C@H]1C[C@H](N)[C@@H](O)[C@H](C)O1`, the growth was 25.1%.
`Clc1ccc(N2N=C(c3cccc(Nc4ccncc4)c3)CC2c2ccc3c(c2)OCO3)cc1` (stereo unspecified) gave a growth of 10%.
For `O=C(N/N=C/c1ccncc1)c1ccccc1Nc1cccc(C(F)(F)F)c1`, the growth was 117%.
Compound `COc1ccc(Cc2nc3cc(OC)c(OC)cc3c(=O)[nH]2)cc1` has a growth of 95.7%.
`COc1ccc(-c2c[nH]c(C(=O)O)c2-c2cc(OC)c3c(c2OC)OCO3)cc1` gave a growth of 86.4%.
Compound `Clc1ccc(N2N=C(c3cccc(Nc4ccncc4)c3)CC2c2ccccc2)cc1` (stereo unspecified) has a growth of 76.2%.
For `COc1ccc(Cn2nc(-c3cc(OC)c(OC)c(OC)c3)c3c2CCc2cnoc2-3)cc1OC`, the growth was 50.3%.
`COc1cc2nnn3c4ncccc4c(N=O)c3c2cc1OC` showed a growth of 74.9%.
With `Clc1nc(Cl)c2ncn(CC3(Cn4cnc5c(Cl)nc(Cl)nc54)COC3)c2n1` the growth was -87.8% (active).
`C(=N\Nc1ncc(-c2cc3cc4c(cc3o2)OCO4)s1)/c1c[nH]c2ccccc12` was tested, and the growth was -43.3% (active).
`COc1ccc(-c2nn(Cc3ccccc3)c3c2-c2oncc2CC3)cc1OC` gave a growth of 81.8%.
In the case of `COc1cc(/C=C/C(=O)c2c(C)oc3nc[nH]c(=O)c23)ccc1O`, the growth is reported as 87.1%.
In the case of `CCc1nc(C)cn1C(=O)OCc1nc2nc(Cl)nc(N3CCOCC3)c2[nH]1`, the growth is reported as -80% (active).
With `O=C(Nc1ccccc1)Oc1ccccc1-c1ccccc1` the growth was 88.2%.
Compound `COc1ccc(C(O)c2cc3c(N)c(C(=O)Nc4ccccc4)sc3nc2C)cc1` (stereo unspecified) has a growth of 15.1%.
Compound `CCC(C)N(CCNc1cc(OC)cc2cccnc12)CCC(C)C` (stereo unspecified) has a growth of 90.8%.

These compounds were tested on A498 renal in the same assay as above. Settings: 10 µM unless noted.
With `O=C1Nc2ccccc2/C1=C\c1cccc(/C=C2/C(=O)Nc3ccccc32)n1` the growth was -77.7% (active).
Compound `COc1ccc(/C=N/NC(=O)c2cccc3cc[nH]c23)cc1O` has a growth of 74.5%.
In the case of `CCN1C(=O)N(CC)C2C1NN=c1s/c(=C3\C(=O)Nc4ccccc43)c(=O)n12` (stereo unspecified), the growth is reported as -26.6% (active).
Work on `CC(C)(O)C1CCCN1C(=O)c1ccccc1I` (stereo unspecified) yielded a growth of 73.6%.
`O=C1NC(=S)NC(=O)C1=Cc1cccc(C=C2C(=O)NC(=S)NC2=O)c1` was tested, and the growth was 93.1%.
With `Cn1c2c(Cl)c(Cl)ccc2c2cc(N)[nH]c(=O)c21` the growth was 56.5%.
Work on `COc1ccc(-c2cnnc3c(-c4cccc(C(F)(F)F)c4)cnn23)cc1` yielded a growth of 78.6%.
`O=C1Nc2c(ccc(Cl)c2Cl)/C1=C/c1ccc([N+](=O)[O-])cc1` gave a growth of 99.4%.
`COc1ccc(-c2nc(SCC(C)C)nc(N/N=C(/C)c3ccc(OC)c(OC)c3)c2C#N)cc1` showed a growth of 67.9%.
Work on `NS(=O)(=O)c1cccc(NC(=O)C(=O)C2C(=O)Nc3ccccc32)c1` (stereo unspecified) yielded a growth of 120%.
Compound `O=S(=O)(c1cccc(NC2=Nc3cccc4cccc2c34)c1)N1CCCC1` has a growth of 75.1%.
Compound `CCOC(=O)c1c(SC)nn(-c2cc(=O)[nH]c3ccc(Br)cc23)c1N` has a growth of 110%.
In the case of `CC(=O)c1c[nH]c2ccc(-c3ccnc(Nc4ccc(NC(=O)C5CCCC5)c(CN5CCOCC5)c4)n3)cc12`, the growth is reported as -85.1% (active).
Compound `COc1ccc(/C=C(/c2ccccc2)[N+](=O)[O-])cc1` has a growth of 10%.
In the case of `O=C1Nc2c(ccc(Cl)c2Cl)/C1=C/c1ccccn1`, the growth is reported as 110%.
`CCN(CCNc1cc(OC)cc2cccnc12)CCc1ccccc1` showed a growth of 92.2%.
With `COc1cc2nc(-c3ccc(C#N)cc3)[nH]c(=O)c2cc1OC` the growth was 120%.
`CCCOc1nc(SCCC)nc2c1cnn2-c1ccccc1` gave a growth of 134%.
With `O=S(=O)(c1ccccc1)N1CCCc2ccccc21` the growth was 77.1%.
`O=C(Nc1ccc(Cl)cc1)Nc1ccc(Cl)c(Cl)c1` was tested, and the growth was 11.4%.
`COc1cc(NCC(O)CN(CC(C)C)C2CCCC2)c2ncccc2c1` (stereo unspecified) was tested, and the growth was 71.5%.
`COc1ccc(Nn2c(SCC(=O)Nc3nc(-c4ccc(Cl)cc4)cs3)nc(C)c2C)cc1` was tested, and the growth was 69.5%.
With `COc1cccc2c1C(=O)c1c(O)c3c(c(O)c1C2=O)C[C@@](O)(C(=O)CO)C[C@@H]3O[C@H]1C[C@H](N)[C@@H](O)[C@H](C)O1` the growth was -67.3% (active).
`Clc1ccc(N2N=C(c3cccc(Nc4ccncc4)c3)CC2c2ccc3c(c2)OCO3)cc1` (stereo unspecified) gave a growth of 69.7%.
For `O=C(N/N=C/c1ccncc1)c1ccccc1Nc1cccc(C(F)(F)F)c1`, the growth was 71.9%.
For `COc1ccc(Cc2nc3cc(OC)c(OC)cc3c(=O)[nH]2)cc1`, the growth was 122%.
`COc1ccc(-c2c[nH]c(C(=O)O)c2-c2cc(OC)c3c(c2OC)OCO3)cc1` was tested, and the growth was 95%.
`Clc1ccc(N2N=C(c3cccc(Nc4ccncc4)c3)CC2c2ccccc2)cc1` (stereo unspecified) showed a growth of 84.5%.
Work on `COc1ccc(Cn2nc(-c3cc(OC)c(OC)c(OC)c3)c3c2CCc2cnoc2-3)cc1OC` yielded a growth of 42.1%.
For `COc1cc2nnn3c4ncccc4c(N=O)c3c2cc1OC`, the growth was 174%.
`Clc1nc(Cl)c2ncn(CC3(Cn4cnc5c(Cl)nc(Cl)nc54)COC3)c2n1` was tested, and the growth was -88.6% (active).
`C(=N\Nc1ncc(-c2cc3cc4c(cc3o2)OCO4)s1)/c1c[nH]c2ccccc12` was tested, and the growth was -3.19% (active).
Compound `COc1ccc(-c2nn(Cc3ccccc3)c3c2-c2oncc2CC3)cc1OC` has a growth of 57.4%.
With `COc1cc(/C=C/C(=O)c2c(C)oc3nc[nH]c(=O)c23)ccc1O` the growth was 94.8%.
In the case of `CCc1nc(C)cn1C(=O)OCc1nc2nc(Cl)nc(N3CCOCC3)c2[nH]1`, the growth is reported as 22.1%.
Work on `O=C(Nc1ccccc1)Oc1ccccc1-c1ccccc1` yielded a growth of 75.3%.
With `COc1ccc(C(O)c2cc3c(N)c(C(=O)Nc4ccccc4)sc3nc2C)cc1` (stereo unspecified) the growth was -20.8% (active).
With `CCC(C)N(CCNc1cc(OC)cc2cccnc12)CCC(C)C` (stereo unspecified) the growth was 72.9%.

Reference: PubChem BioAssay (NCI)
